Hit rate of the full screen: of about 310,000 compounds, about 14,000 (4.5%) showed an effect of 50% or more. Effects have a minus sign here. The sample as a whole holds a higher share of strong results than the screen did.
target: human ether-à-go-go-related gene (hERG) potassium channel (human, UniProt Q12809); assay: primary screen, population patch clamp on CHO cells stably expressing hERG; higher = less effect of the substance
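Further: peak tail current of the secondary pulse compared with the same well before compound.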

Chain of human ether-à-go-go-related gene (hERG) potassium channel (Q12809 whole entry, looked up): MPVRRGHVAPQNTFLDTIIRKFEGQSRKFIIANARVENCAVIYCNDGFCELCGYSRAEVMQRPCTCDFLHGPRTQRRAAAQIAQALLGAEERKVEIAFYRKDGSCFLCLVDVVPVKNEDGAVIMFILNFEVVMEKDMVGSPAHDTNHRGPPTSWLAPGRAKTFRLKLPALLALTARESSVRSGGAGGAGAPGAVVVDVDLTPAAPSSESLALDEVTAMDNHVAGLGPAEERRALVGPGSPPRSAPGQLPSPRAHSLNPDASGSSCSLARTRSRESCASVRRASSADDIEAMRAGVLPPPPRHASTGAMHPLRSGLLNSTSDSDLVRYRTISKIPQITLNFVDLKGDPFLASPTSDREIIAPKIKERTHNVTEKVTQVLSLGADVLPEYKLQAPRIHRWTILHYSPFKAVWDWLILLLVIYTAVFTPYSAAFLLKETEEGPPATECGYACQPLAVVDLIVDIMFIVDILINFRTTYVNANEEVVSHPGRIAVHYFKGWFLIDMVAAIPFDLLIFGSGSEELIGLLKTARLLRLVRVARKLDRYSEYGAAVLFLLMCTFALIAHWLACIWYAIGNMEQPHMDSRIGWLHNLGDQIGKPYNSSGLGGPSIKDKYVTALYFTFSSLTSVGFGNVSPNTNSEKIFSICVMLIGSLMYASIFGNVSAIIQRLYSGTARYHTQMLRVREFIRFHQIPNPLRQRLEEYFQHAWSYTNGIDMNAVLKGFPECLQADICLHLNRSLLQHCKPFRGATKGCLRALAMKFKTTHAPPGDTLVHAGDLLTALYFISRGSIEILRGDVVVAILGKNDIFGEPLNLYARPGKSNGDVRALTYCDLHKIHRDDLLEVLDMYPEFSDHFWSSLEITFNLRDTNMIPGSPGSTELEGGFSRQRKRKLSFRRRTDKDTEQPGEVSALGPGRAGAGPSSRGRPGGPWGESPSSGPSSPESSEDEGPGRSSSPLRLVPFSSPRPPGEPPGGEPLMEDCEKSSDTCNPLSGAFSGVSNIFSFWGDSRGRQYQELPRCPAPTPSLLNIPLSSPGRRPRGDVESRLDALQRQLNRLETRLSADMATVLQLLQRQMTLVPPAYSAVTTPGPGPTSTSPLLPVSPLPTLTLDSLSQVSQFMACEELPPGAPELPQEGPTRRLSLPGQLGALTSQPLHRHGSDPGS

Row | Structure (SMILES) | hERG current change (%, negative = inhibition) at 10uM
1 | COC(=O)C1=C(c2ccc(S(C)(=O)=O)cc2)C[C@@H]2CC[C@H]1N2C(=O)N1CCCCC1 | -1.44%
2 | O=C(NCCc1csc(-c2cccnc2)n1)c1ccccc1Br | -4.05%
3 | COc1ccc(-c2nc(CN3CCC(C(=O)NCC4CCCO4)CC3)c(C)o2)cc1OC (stereo not shown) | -20.9%
4 | CCOc1ccc2nc(N3CCCC(C(=O)NCCCN4CCCCC4)C3)sc2c1 (stereo not shown) | -64.8%
5 | COCc1ccc(C(=O)N(C)C2CCCN(Cc3ccccc3F)C2)o1 (stereo not shown) | 0.722%
6 | Cc1ccccc1-c1nc(CS(=O)CC(=O)NCCN2CCOCC2)c(C)o1 (stereo not shown) | 3.48%
7 | O=C(CNS(=O)(=O)c1ccc(Br)s1)N1CCN(c2ccc(F)cc2)CC1 | -25.2%
8 | O=C(O)CSc1nnc(COc2cccc3ccccc23)n1Cc1ccccc1 | 21.3%
9 | CN(CCCNC(=O)CSc1cc(=O)n(C)c2ccc(Cl)cc12)Cc1ccccc1 | -61.2%
10 | COC(=O)c1cccc(Oc2cccc(C(F)(F)F)c2)n1 | 13%
11 | CCCc1c(O)nc(SCCN(CC)CC)n(C(=O)c2ccccc2)c1=O.Cl | -58%
12 | COc1cccc(OC)c1C(=O)Nc1ccc(Cc2ccncc2)cc1 | 8.86%
13 | CC1(C)CC(=O)CC(C2(O)C(=O)N(Cc3ccccc3)c3ccccc32)O1 (stereo not shown) | 7.55%
14 | CCOC(=O)c1cnc2c(OC)cccc2c1N1CCN(c2ccc(OC)cc2)CC1 | -47.1%
15 | CCOC(=O)c1nnn(-c2nonc2N)c1COc1c(C=O)cccc1OC | -6.2%
16 | Cn1c(-c2ccccc2)c[n+]2c1CCCCC2.[Br-] | -0.399%
17 | COc1ccc(C2/C=C\CN(C(=O)OCc3ccccc3)CC(=O)N2Cc2ccc(F)cc2)cc1 (stereo not shown) | -26%
18 | COc1ccc(-c2cc(C(=O)N3CCN(c4ccccc4)CC3)c3ccccc3n2)cc1 | 5.37%
19 | Cc1ccc(NS(=O)(=O)c2ccc3c(c2)n(C)c(=O)n3C)cc1C | 14.2%
20 | Cc1nonc1OCCNc1ccc([N+](=O)[O-])cc1[N+](=O)[O-] | -54.7%
21 | Cc1cccc(C(=O)OCC(=O)c2c(N)n(CC(C)C)c(=O)n(C)c2=O)c1O | -15.2%
22 | CCOc1ccc(NC(=O)c2ccc(NC(=S)NC3CCCCC3)cc2)cc1 | 20.9%
23 | Cc1ccc(C)c2nc3sc(C(=O)O)cc3cc12 | 20.9%
24 | CCN(CC)CCN(C(=O)c1ccc2ccccc2c1)c1nc2cc3c(cc2s1)OCO3.Cl | -38.6%
25 | Oc1ccc(/C=N/Nc2nccnc2Cl)c(O)c1 | 0.455%
26 | COc1cc2[nH]c3c(=O)n(CCN4CCCCC4)cnc3c2cc1OC | 6.02%
27 | CCOC(=O)c1[nH]c2ccc(OC)cc2c1NC(=O)CCN1CCCC(C)C1 (stereo not shown) | -36.9%
28 | CCn1c(CNC(=O)c2cccs2)n[nH]c1=S | 3.27%

Row | Structure (SMILES) | hERG current change (%, negative = inhibition) at 10uM
29 | CSCCC(=O)N(C)CC1CCN(CCc2cccc(C(F)(F)F)c2)CC1 | -64.3%
30 | CCC1(C)Cc2c(sc3nnn(CC(=O)Nc4ccccc4C)c(=O)c23)CO1 (stereo not shown) | -58.4%
31 | COc1ccccc1OCCOCCOc1c(C)cc(C)cc1Br | 8.26%
32 | Cc1cc(NS(=O)(=O)c2ccc(NC(=O)CCc3ccccc3)cc2)no1 | 12.2%
33 | CCOC(=O)c1c(NC(=O)CSc2nc3ccccc3o2)sc(C)c1C | 19.4%
34 | O=C(COc1cccc2c1CCN(Cc1ccc(Cl)cc1)C2=O)N1CCOCC1 | -60.2%
35 | CCOC(=O)C1=C(C)N(CCCC(=O)O)C(=O)NC1c1ccccc1OS(=O)(=O)c1ccc(C)cc1 (stereo not shown) | -15.2%
36 | COc1ccc(N(C)S(=O)(=O)c2cccc(C(=O)NCC(c3cccs3)N(C)C)c2)cc1 (stereo not shown) | -52.3%
37 | CCOC(=O)c1cc2c(=O)n3ccccc3nc2n(CCCOC)c1=NC(=O)c1cccnc1 | -68%
38 | CCC1CCC/C1=N\NC(=O)c1ccccc1Cl (stereo not shown) | 19.2%
39 | C=CCNc1oc(-c2ccco2)nc1S(=O)(=O)c1ccccc1 | -4.58%
40 | O=C(NNC(=S)NC(=O)c1ccccc1)c1ccc(O)cc1 | 24.7%
41 | Cc1noc(C)c1C(=O)Nc1nc2ccc(S(C)(=O)=O)cc2s1 | 2.86%
42 | C=CCc1c(C)nc2c(-c3ccccc3)cnn2c1N1CCOCC1 | 12.3%
43 | O=C(Nc1ccccc1N1CCCC1)c1ccccc1F | -3.26%
44 | Cc1ccc(S(=O)(=O)Nc2cccc(C(=O)NCC3CCCO3)c2)cc1F (stereo not shown) | 2.12%
45 | CC(=O)NCCn1c(SCC(=O)NCc2ccco2)nc2ccccc2c1=O | -23.9%
46 | CCOCCN1CCN(c2c(CC)c(C)nc3cc(-c4cc(OC)cc(OC)c4)nn23)CC1 | -72.4%
47 | Cc1cc(-c2n[nH]c(=S)n2/N=C/C=C/c2ccccc2)n[nH]1 | 6.76%
48 | CCCNS(=O)(=O)c1ccc(CCC(=O)N2CCN(c3ccc(F)cc3)CC2)cc1 | -43.7%
49 | N#C/C(=C\c1cn(Cc2ccccc2)c2ccccc12)C(=O)NCc1ccco1 | 12.5%
50 | CC1(C)Oc2ccc(C(=O)N3CCOCC3)cc2N(CC(=O)N2CCOCC2)C1=O | 18.7%
51 | Cc1ccc2cc(CN(CCN3CCCC3)C(=O)Nc3ccccc3)c(=O)[nH]c2c1C | -57.8%
52 | Cc1nc(N2CCOCC2)c2c(C)c(C(=O)Nc3ccc(C(F)(F)F)cc3)sc2n1 | -34.9%
53 | Cc1ccc(S(=O)(=O)N(C(=N)N)c2nc(N(C)C)nc(N(C)C)n2)cc1 | 4.96%
54 | CCOn1c(=O)c(-c2ccc(Br)cc2)[n+]([O-])c2ccccc21 | 13.6%
55 | O=C(CCCCn1c(=O)c2ccccc2n(CC(=O)NC2CCCC2)c1=O)NCc1ccco1 | -15.6%

Reference: paper PMC4336329 (PLoS ONE, 2015)
